This note sets out measurements from PubChem BioAssay (EPA / NIEHS).

Activity calls are given as the source filed them. Rule for the calls: active = hit-call score of the fitted dose curve at least 0.9, where 1 is the maximum; inactive = score below 0.9.

Read-out in one test: TIMP metallopeptidase inhibitor 2 (TIMP2), TIMP2 (gene 7077)
Nature of the test: BSK_KF3CT_TIMP2: BioMAP Diversity Plus: KF3CT Assay for TIMP metallopeptidase inhibitor 2 (TIMP2) Biomarker Activity (AID 2283071). The note with it: primary human keratinocytes with fibroblasts; actives raise or lower the signal. The gist of the method:
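TIMP-2 measured by ELISA at 24 h in human keratinocyte/fibroblast primary co-cultures exposed to chemicals. Both increases and decreases were fitted against DMSO. Parallel cultures were stained with SRB for total protein as an overt-cytotoxicity check.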
In the case of `Cc1c([N+](=O)[O-])c(C)c([N+](=O)[O-])c(C(C)(C)C)c1[N+](=O)[O-]`, the outcome was inactive.

Consider `CCCCN(CCCC)C(=S)[S-].CCCCN(CCCC)C(=S)[S-].[Ni+2]`, for which the result was inactive.

On to `O=C(CCl)NCO`, for which the outcome was inactive.

For the compound `Cc1cc(Cl)ccc1N`, the outcome was inactive.

Consider `Oc1cc(Cl)c(Cl)cc1Cl`, for which the outcome was inactive.

With `CCOC(=O)CCN(SN(C)C(=O)Oc1cccc2c1OC(C)(C)C2)C(C)C`, the outcome was inactive.

In the case of `CCCCOC(=O)COC(=O)c1ccccc1C(=O)OCCCC`, the outcome was inactive.

With `N#CCCC(Br)(C#N)CBr` (centres undefined), the AC50 (commonly the concentration giving half of the maximal activity seen) was 20 µM (active).

Read-out in another test: Transforming growth factor beta 1 (TGFb1), TGFB1 (gene 7040)
Nature of the test: BSK_KF3CT_TGFb1: BioMAP Diversity Plus: KF3CT Assay for Transforming growth factor beta 1 (TGFb1) Biomarker Activity (AID 2283072). The note with it: primary human keratinocytes with fibroblasts; actives raise or lower the signal. In outline: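 ELISA quantifies TGF-b1 at 24 h post-dose in a primary human skin co-culture of keratinocytes and fibroblasts, with gain or loss judged against DMSO. Parallel SRB total-protein staining flags overt cytotoxicity.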
As for `CCCCCCCCCCCCc1cccc(S(=O)(=O)O)c1`, the AC50 was 25.3 µM (active).

As for `CC(C)N(C(=O)CCl)c1ccccc1`, the AC50 is 20 µM (active).

For `CN(C)C(=S)S`, the result was inactive.

Regarding `Oc1c(Br)cc(Br)cc1Br`, the outcome was inactive.

Consider `C[C@]12CC[C@@H](O)C[C@@H]1CC[C@@H]1[C@@H]2CC[C@]2(C)C(=O)CC[C@@H]12`, for which the result was inactive.

Turning to `O=C(O)COc1cc(Cl)c(Cl)cc1Cl`, the outcome was inactive.

On to `Cc1ccc(OP(=O)(Oc2ccc(C)cc2C)Oc2ccc(C)cc2C)c(C)c1`, for which the result was inactive.

Take `C=CC(Cl)CCl` (centres undefined): the AC50 is 0.189 µM (active).

With `[Cl][Sn]([c]1ccccc1)([c]1ccccc1)[c]1ccccc1`, the AC50 is 0.0622 µM (active).

Regarding `COc1ccccc1N`, the result was inactive.

Turning to `Cc1cccc(OP(=O)(Oc2cccc(C)c2)Oc2cccc(C)c2)c1`, the result was inactive.

Take `N#Cc1cccnc1`: the outcome was inactive.

As to `OC(Cc1ccccc1Cl)(Cn1[nH]cnc1=S)C1(Cl)CC1` (centres undefined), the AC50 was 16.9 µM (active).

In the case of `CC1(C)[C@H](C(=O)O[C@H](C#N)c2cccc(Oc3ccccc3)c2)[C@@H]1/C=C(\Cl)C(F)(F)F`, the outcome was inactive.

Take `CCCCCCCCCCCCN(C)C`: the outcome was inactive.

Regarding `Nc1ccc(N)cc1`, the result was inactive.

With `COCC(=O)N(c1c(C)cccc1C)[C@H](C)C(=O)OC`, the result was inactive.

For the compound `CCOP(=S)(OCC)OP(=S)(OCC)OCC`, the outcome was inactive.

For `Clc1cccc(Cl)c1`, the outcome was inactive.

Turning to `OC(Cc1ccccc1Cl)(Cn1cncn1)C1(Cl)CC1` (centres undefined), the outcome was inactive.

In the case of `Clc1cccc(Cl)c1Cl`, the outcome was inactive.

Regarding `NC(=O)CCl`, the result was inactive.

In the case of `O=C(N[C@H]1CN2CCC1CC2)c1ccc2c(c1)OCCO2`, the outcome was inactive.

On to `c1ccc(-c2cccc(-c3ccccc3)c2)cc1`, for which the result was inactive.

In the case of `Cc1c([N+](=O)[O-])c(C)c([N+](=O)[O-])c(C(C)(C)C)c1[N+](=O)[O-]`, the outcome was inactive.

Turning to `CCCCN(CCCC)C(=S)[S-].CCCCN(CCCC)C(=S)[S-].[Ni+2]`, the outcome was inactive.

Regarding `O=C(CCl)NCO`, the result was inactive.

As for `Cc1cc(Cl)ccc1N`, the outcome was inactive.

Turning to `Oc1cc(Cl)c(Cl)cc1Cl`, the result was inactive.

With `CCOC(=O)CCN(SN(C)C(=O)Oc1cccc2c1OC(C)(C)C2)C(C)C`, the result was inactive.

With `N#CCCC(Br)(C#N)CBr` (centres undefined), the AC50 was 11.3 µM (active).

Read-out in a further test: C-C motif chemokine 2 (Homo sapiens) (UniProt P13500)
Nature of the test: BSK_KF3CT_MCP1: BioMAP Diversity Plus: KF3CT Assay for Monocyte Chemoattractant Protein 1 (MCP1/CCL2) Biomarker Activity (AID 2283073). The note with it: primary human keratinocytes with fibroblasts; actives raise or lower the signal. The gist of the method:
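ELISA readout of MCP-1 after 24 h chemical dosing of a human skin primary co-culture of keratinocytes and foreskin fibroblasts. Activity was fitted in both directions against DMSO.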
For the compound `C[C@]12CC[C@@H](O)C[C@@H]1CC[C@@H]1[C@@H]2CC[C@]2(C)C(=O)CC[C@@H]12`, the result was inactive.

Turning to `Cc1ccc(OP(=O)(Oc2ccc(C)cc2C)Oc2ccc(C)cc2C)c(C)c1`, the result was inactive.

For `C=CC(Cl)CCl` (centres undefined), the outcome was inactive.

For the compound `[Cl][Sn]([c]1ccccc1)([c]1ccccc1)[c]1ccccc1`, the AC50 was 0.19 µM (active).

`COc1ccccc1N`: the outcome was inactive.

Regarding `Cc1cccc(OP(=O)(Oc2cccc(C)c2)Oc2cccc(C)c2)c1`, the outcome was inactive.

In the case of `OC(Cc1ccccc1Cl)(Cn1[nH]cnc1=S)C1(Cl)CC1` (centres undefined), the outcome was inactive.

As to `CC1(C)[C@H](C(=O)O[C@H](C#N)c2cccc(Oc3ccccc3)c2)[C@@H]1/C=C(\Cl)C(F)(F)F`, the result was inactive.

Turning to `CCCCCCCCCCCCN(C)C`, the result was inactive.

As to `Clc1cccc(Cl)c1`, the outcome was inactive.

Turning to `Oc1cc(Cl)c(Cl)cc1Cl`, the AC50 is 20 µM (active).

On to `CCCCOC(=O)COC(=O)c1ccccc1C(=O)OCCCC`, for which the outcome was inactive.

In the case of `N#CCCC(Br)(C#N)CBr` (centres undefined), the AC50 was 20 µM (active).

Read-out in another test: Matrix Metallopeptidase 9 (MMP9), MMP9 (gene 4318)
In words: BSK_KF3CT_MMP9: BioMAP Diversity Plus: KF3CT Assay for Matrix Metallopeptidase 9 (MMP9) Biomarker Activity (AID 2283074).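 For AC50: MMP9 protein level quantified by ELISA in the co-culture.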 Conditions: primary human keratinocytes with fibroblasts; actives raise or lower the signal. In outline: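 ELISA read-out of MMP-9 at 24 h post-dosing in a co-culture of human skin keratinocytes and foreskin fibroblasts. Gain or loss of signal was fitted in both directions against DMSO.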
With `CCCCCCCCCCCCc1cccc(S(=O)(=O)O)c1`, the AC50 is 18 µM (active).

As to `CC(C)N(C(=O)CCl)c1ccccc1`, the AC50 is 29.6 µM (active).

As for `CN(C)C(=S)S`, the result was inactive.

`Oc1c(Br)cc(Br)cc1Br`: the AC50 is 28.2 µM (active).

In the case of `C[C@]12CC[C@@H](O)C[C@@H]1CC[C@@H]1[C@@H]2CC[C@]2(C)C(=O)CC[C@@H]12`, the outcome was inactive.

`O=C(O)COc1cc(Cl)c(Cl)cc1Cl`: the outcome was inactive.

In the case of `Cc1ccc(OP(=O)(Oc2ccc(C)cc2C)Oc2ccc(C)cc2C)c(C)c1`, the AC50 was 8.84 µM (active).

As for `C=CC(Cl)CCl` (centres undefined), the result was inactive.

`[Cl][Sn]([c]1ccccc1)([c]1ccccc1)[c]1ccccc1`: the AC50 was 0.0692 µM (active).

`COc1ccccc1N`: the result was inactive.

For the compound `Cc1cccc(OP(=O)(Oc2cccc(C)c2)Oc2cccc(C)c2)c1`, the AC50 is 20.3 µM (active).

On to `N#Cc1cccnc1`, for which the result was inactive.

Take `OC(Cc1ccccc1Cl)(Cn1[nH]cnc1=S)C1(Cl)CC1` (centres undefined): the result was inactive.

As for `CC1(C)[C@H](C(=O)O[C@H](C#N)c2cccc(Oc3ccccc3)c2)[C@@H]1/C=C(\Cl)C(F)(F)F`, the AC50 was 0.357 µM (active).

With `CCCCCCCCCCCCN(C)C`, the outcome was inactive.

Take `OCCCCO`: the result was inactive.

Consider `Nc1ccc(N)cc1`, for which the outcome was inactive.

With `COCC(=O)N(c1c(C)cccc1C)[C@H](C)C(=O)OC`, the result was inactive.

Take `CCOP(=S)(OCC)OP(=S)(OCC)OCC`: the outcome was inactive.

Take `Clc1cccc(Cl)c1`: the result was inactive.

As to `OC(Cc1ccccc1Cl)(Cn1cncn1)C1(Cl)CC1` (centres undefined), the outcome was inactive.

As for `NC(=O)CCl`, the result was inactive.

In the case of `O=C(N[C@H]1CN2CCC1CC2)c1ccc2c(c1)OCCO2`, the result was inactive.

With `c1ccc(-c2cccc(-c3ccccc3)c2)cc1`, the half-maximal activity concentration (AC50) was 8.97 µM (active).

In the case of `Cc1c([N+](=O)[O-])c(C)c([N+](=O)[O-])c(C(C)(C)C)c1[N+](=O)[O-]`, the AC50 was 31.1 µM (active).

With `CCCCN(CCCC)C(=S)[S-].CCCCN(CCCC)C(=S)[S-].[Ni+2]`, the outcome was inactive.

`O=C(CCl)NCO`: the result was inactive.

On to `Cc1cc(Cl)ccc1N`, for which the outcome was inactive.

As for `Oc1cc(Cl)c(Cl)cc1Cl`, the outcome was inactive.

As to `CCOC(=O)CCN(SN(C)C(=O)Oc1cccc2c1OC(C)(C)C2)C(C)C`, the result was inactive.

Regarding `CCCCOC(=O)COC(=O)c1ccccc1C(=O)OCCCC`, the outcome was inactive.

Take `N#CCCC(Br)(C#N)CBr` (centres undefined): the concentration at half-maximal activity (AC50) was 20 µM (active).
